Data from PubChem BioAssay AID1259422 (The Scripps Research Institute Molecular Screening Center, 2018).
The campaign covered roughly 640,000 compounds. About 9,300 (1.5%) were called active. Rule as the data show it: active = inhibition above about 32%; inactive = the rest. This excerpt belongs to a sample that is enriched for actives.

assay: TEAD-YAP interaction inhibition, primary screen, TEAD-YAP interaction inhibitor project, luminescence, HEK-TIYL cells (AID 1259422); conditions: TEAD-Gal4/YAP UAS-luciferase luminescence, at 9.12 µM, stronger effect = higher value;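 also: 0% = median of test compound wells and 100% = reference inhibitor wells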

SMILES	inhibition
COc1ccc(C)cc1NC(=O)CN1C(=O)C(C)N(c2ccc(C)cc2)C1=O (stereo unspecified)	8.14% (inactive)
C=CCn1c(C)cc(C(=O)CC#N)c1C	-18.5% (inactive)
CCOc1ccccc1C(=O)NCc1ccccc1	-14.4% (inactive)
CCOC(=O)C1=C(C)N(c2ccc(C)c(C)c2)C(=O)/C1=C\c1cccs1	3.05% (inactive)
CC(=O)c1ccc(OCC(=O)Nc2c(F)c(F)cc(F)c2F)cc1	-0.14% (inactive)
Cc1occc1C(=O)Nc1cccc(O)c1	37.5% (active)
CC(=O)CN1C(=O)c2ccccc2S1(=O)=O	-8.06% (inactive)
CC(=O)C(C(C)=O)c1cc(Nc2ccc(C)cc2)c2c3c(onc13)-c1ccccc1C2=O	3.02% (inactive)
COc1ccc(CCNc2nc(SCC#N)nc3ccccc23)cc1OC	-11.4% (inactive)
CCc1ccc2oc(-c3ccc(N)cc3)nc2c1	79.6% (active)
CCOC(=O)CSc1ccc(C(=O)N2CCN(c3ccccc3OC)CC2)cc1[N+](=O)[O-]	3.32% (inactive)
CC(C)N(CCNC(=O)c1ccnc(Nc2ccc(C(F)(F)F)cc2)c1)C(C)C	-16% (inactive)
CCn1c(CNc2c(C)cccc2C)nnc1SCC(N)=O	-2.12% (inactive)
CC(=O)N1CCc2cc(S(=O)(=O)NCCC(=O)O)ccc21	0.75% (inactive)
COc1ccc(CCNc2ncnc3nc(Nc4ccc(N5CCOCC5)cc4)[nH]c23)cc1	20.2% (inactive)
COc1ccc(-n2nc3c(c2NC(=O)c2cccc(OC)c2OC)CS(=O)C3)cc1 (stereo unspecified)	-1.38% (inactive)
Cc1ccc2nc3[nH]c4ccccc4c3nc2c1	35% (active)
CCCCn1c(CNC(=O)c2cccc(OC)c2)nnc1SCC(=O)Nc1sc2c(c1C(=O)OCC)CCCC2	1.81% (inactive)
COc1ccc(OC)c(NC(=O)CSc2nc3cc(OC)ccc3cc2C#N)c1	6.71% (inactive)
CNC(=O)c1cc(F)ccc1Nc1cc(Nc2ccc3nc[nH]c3c2)ncc1C(F)(F)F	-9.89% (inactive)
CCOC(=O)c1c(NC(=O)CSc2nnc(CNC(=O)c3cccs3)n2-c2ccccc2OC)sc2c1CCCCC2	11.5% (inactive)
CC[n+]1cc(C)ccc1/C=C/c1ccc(N(C)C)cc1	86.9% (active)
COC(=O)C1=C(C)NC2=C(C(=O)c3ccccc32)C1c1ccc(OC)cc1 (stereo unspecified)	-0.11% (inactive)
COc1ccc(C(=O)CSc2n[nH]c(C)n2)cc1	-4.7% (inactive)

SMILES	inhibition
O=C1c2ccc(Br)cc2C(=O)N1CNc1cccc(F)c1	2.19% (inactive)
Cc1cc(C)nc(NS(=O)(=O)c2ccc(N/C=C\C(=O)c3cccs3)cc2)n1	49.6% (active)
Cc1cc(NCc2ccccc2)nc(N2CCN(Cc3ccc4c(c3)OCO4)CC2)n1	3.95% (inactive)
O=C(c1cc(COc2ccc3ncccc3c2)on1)N1C[C@@H]2CCC[C@H]1C2	32.6% (active)
COc1ccc(CNCc2cc(-c3ccccc3)cn3nnnc23)cc1	16% (inactive)
COc1ccccc1NC(=O)NC(CC(=O)O)c1ccc(C)cc1 (stereo unspecified)	3.42% (inactive)
Cc1nc(Oc2cc3sc(C)nc3c3sccc23)c2c3c(sc2n1)CCCC3	4.62% (inactive)
COc1ccccc1NC(=O)CSc1n[nH]c(C)n1	5.98% (inactive)
Cc1ccc(-c2csc(Nc3ccccc3)n2)c(C)c1	-65% (inactive)
Cc1ncc(-c2ccncn2)c(-c2ccc(C(F)(F)F)nc2)n1	6.09% (inactive)
CC(C)C(O)c1ccc2c(c1)CN(Cc1cccc(OCCO)c1)CCO2 (stereo unspecified)	1.92% (inactive)
COc1cccc(-c2cnc3ccc(NCc4ccco4)nn23)c1	8.66% (inactive)
Cc1nnc(NC(=O)CSc2nc3ccccc3cc2C#N)s1	-10.2% (inactive)
COc1ccc(-c2cn3c4ccccc4n(N)c3n2)cc1	90% (active)
Cn1ncc2c(Nc3cccc4ccccc34)ncnc21	-0.77% (inactive)
COCCNc1c(-c2ccc(Cl)cc2)c(=O)c1=O	-4.73% (inactive)
COCC1CCN(C(=O)c2cc(COc3ccc4ncccc4c3)on2)C1 (stereo unspecified)	30.8% (inactive)
Cc1cc(C)n(CCc2nc(-c3ccc(Cl)cc3)cs2)n1	-9.3% (inactive)
COc1ccc(CNC(=O)CC(C)C)cc1	-2.6% (inactive)
O=C(NNc1ncc([N+](=O)[O-])cc1[N+](=O)[O-])c1ccncc1	6.87% (inactive)
CCOc1ccc(C2C(C#N)=C(N)N(N(C)C)C3=C2C(=O)CC(c2ccccc2)C3)cc1 (stereo unspecified)	17.9% (inactive)
O=C(NCc1ccc2c(c1)OCO2)c1cccnc1SCc1cccc(Br)c1	10.6% (inactive)
COc1cccc(-c2cnn3c(N4CCC(O)CC4)ccnc23)c1	21.5% (inactive)
CCNc1nc(Nc2cc(OC)c(OC)c(OC)c2)c2ncn(-c3ccsc3)c2n1	48.6% (active)

SMILES	inhibition
CCOc1cccc(/C=N/NC(=O)c2ccc(C)nc2)c1O	18.1% (inactive)
Cc1cc(C)cc(C(=O)NCC(=O)OCC(=O)NC(N)=O)c1	1.58% (inactive)
Cc1ccc[n+](CC(=O)c2ccc(Cl)cc2)c1C	1.36% (inactive)
O=C(NCC1CCCN(Cc2nc(-c3ccccc3)cs2)C1)c1cccs1 (stereo unspecified)	9.19% (inactive)
CCN1C(=O)S/C(=C/c2cc(C)n(-c3cccnc3)c2C)C1=O	50.4% (active)
Cn1c(SCC(=O)c2ccc3c(c2)OCO3)nnc1-c1cccs1	-1.64% (inactive)
CC(=O)Nc1ccc(Nc2nc(Nc3cnccn3)nc3c2ncn3-c2ccccc2)cc1	49.2% (active)
N#CC1=C(N)Oc2n[nH]c(-c3ccc(Cl)cc3)c2C1c1ccc2c(c1)OCO2 (stereo unspecified)	12.5% (inactive)
O=[N+]([O-])c1ccccc1Oc1cccc2cccnc12	-9.26% (inactive)
CCCOc1ccc(/C(O)=C2/C(=O)C(=O)N(CCN(C)C)C2c2ccc(Cl)cc2)cc1C (stereo unspecified)	4.59% (inactive)
Cc1cccc(NC(=O)c2ccc(F)c(S(=O)(=O)N(C)C3CCCCC3)c2)c1	-12.6% (inactive)
CN(C(=O)n1nnc2ccccc21)c1ccccc1	44.2% (active)
COc1cc(C=O)ccc1OS(=O)(=O)c1ccc(Cl)cc1	-7.3% (inactive)
COc1ccc(C2CCN(C(=O)C3CCCO3)CC2)cc1 (stereo unspecified)	-7.42% (inactive)
O=C(NNc1ccc([N+](=O)[O-])cc1[N+](=O)[O-])c1cc2ccccc2cc1O	8.71% (inactive)
N#CC1=C(SCC(=O)Nc2nccs2)NC(=O)CC1c1cccs1 (stereo unspecified)	5.49% (inactive)
CC(=O)Nc1sc(C)c(C)c1-c1nc2ccccc2s1	-2.29% (inactive)
CN(C)c1cccc(C(=O)N2CCN(c3cccc(Cl)c3)CC2)c1	32.4% (active)
CCC1CCCCN1C(=O)Cn1c2ccccc2c(=O)c2cc(C)ccc21 (stereo unspecified)	-3.07% (inactive)
N=C1S/C(=C/c2ccc(-c3cc(Cl)ccc3[N+](=O)[O-])o2)C(=O)N1c1nonc1N	5.95% (inactive)
COCCNC(=O)/C(=C/c1cccc([N+](=O)[O-])c1)c1ccccc1	-2.61% (inactive)
O=c1cc(-c2ccccc2)[nH]c2nc(Cl)ccc12	50.5% (active)
COc1ccc(C)cc1S(=O)(=O)N1CCN(c2cc(-n3ccnc3C)ncn2)CC1	41.4% (active)
CC(C)(CO)Nc1ncnc(N)c1[N+](=O)[O-]	50.6% (active)

SMILES	inhibition
Cc1nc(C)n(-c2ccc(Nc3cc(-n4ccnn4)ccn3)cc2)n1	1.02% (inactive)
Fc1ccc(-c2cnc3ccc(NC4CCOCC4)nn23)cc1Cl	43.8% (active)
CCc1ccc(CC(=O)N2CC(=O)Nc3ccccc32)cc1	49.8% (active)
COc1ccc(-c2nc3ncnc(NCc4ccccc4)c3[nH]2)cn1	45% (active)
Brc1ccc(N=c2oc3ccccc3cc2-c2nc3ccccc3[nH]2)cc1	-86.1% (inactive)
Cc1ccc2sc(-c3ccc(NC(=O)C(C)C)cc3)nc2c1	-16.9% (inactive)
COc1cc(NC(=O)c2sc3[nH]c(=O)c(C(=O)O)cc3c2N)c(OC)cc1Cl	-5.84% (inactive)
CCOC(=O)c1[nH]ncc1CN1CCCC(N(C)CCc2ccccc2)C1 (stereo unspecified)	-7.42% (inactive)
CC(C)(C)c1cc(C(=O)N/N=C/c2c(O)ccc3ccccc23)n[nH]1	-0.43% (inactive)
CC1=C(C(=O)Nc2cccc(Cl)c2)C(c2ccc([N+](=O)[O-])cc2)NC(=O)N1 (stereo unspecified)	-2.46% (inactive)
Cc1cccc(C(=O)Oc2ccc(/C=C3/SC(=Nc4ccccc4Cl)NC3=O)cc2)c1	0.81% (inactive)
COc1ccc(CNC(=O)CCc2c(C)nc3cc(-c4ccccc4)nn3c2C)cc1	2.84% (inactive)
Cn1c(=O)n(C)c2cc(/C=C3/SC(=Nc4ccc(F)cc4)NC3=O)ccc21	-33.4% (inactive)
O=C(COC(=O)CCN1C(=O)C2CC=CCC2C1=O)Nc1ncc(Cl)cc1Cl (stereo unspecified)	5.49% (inactive)
CNC(=S)N/N=C/c1cccc(/C=N/NC(=S)NC)c1	-8.21% (inactive)
COc1ccc(Nc2nc(N3CCCC3)nc(N3CCCC3)n2)cc1	1.54% (inactive)
CCOc1cc(-c2nc3sc4c(c3c(=O)[nH]2)CCCC4)cc(Br)c1OCc1ccccc1F	-1.86% (inactive)
Cc1[nH]c2ccccc2c1C(Nc1nccs1)c1ccccc1O (stereo unspecified)	2.06% (inactive)
CN(C)CCNc1nc2c(c(=O)n(C)c(=O)n2C)n1Cc1ccc(F)cc1	10.5% (inactive)
CCCCOc1ccc(NC(=O)C(C)Oc2ccc(OC)cc2)cc1 (stereo unspecified)	7.98% (inactive)
O=C(NCCc1ccccc1)c1ccc(C(=O)c2ccccc2)o1	-31.4% (inactive)
COCCCNC(=O)Cn1cc(/C=C(\C#N)C(=O)NCc2ccco2)c2ccccc21	3.94% (inactive)
CN1CCN(NC(=O)c2cc3c(s2)CCCCC3)CC1	12.5% (inactive)
O=C(c1ccc2nc(N3CCCCC3)sc2c1)N1CCN(c2ccccc2)CC1	-69.3% (inactive)
